Bioassay records (PubChem BioAssay)
Rows were chosen to be rich in hits. Some 1.4% of all compounds tested hit in one or more screens of this group.
BAP1 block: inhibitors of BAP1 deubiquitinase, primary screen, biochemical, Ub-AMC fluorescence, kinetic; Ubiquitin carboxyl-terminal hydrolase BAP1 (Homo sapiens), Q92560; recombinant BAP1, Ub-AMC hydrolysis fluorescence kinetic; hits give low values; calls only at 20 µM; 0.48% of 72,000 active; AID 436, 2006;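 active = activity remaining at or below 50% of control, provided the compound also passes the data quality filters; inactive = the rest, including low values that fail the filters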
DUSP1 inh: MKP-1 phosphatase inhibitors, primary screen, biochemical, in vitro | Dual specificity protein phosphatase 1 (Homo sapiens), P28562 | recombinant MKP-1, OMFP hydrolysis fluorescence | inhibition, %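 (compounds tested at a single concentration somewhere between 10 and 100 µM)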 | 0.15% of 65,000 active | AID 374, 2006;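 active = inhibition above about 50%, limit read from the data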
Target sequence (P28562 whole entry, looked up): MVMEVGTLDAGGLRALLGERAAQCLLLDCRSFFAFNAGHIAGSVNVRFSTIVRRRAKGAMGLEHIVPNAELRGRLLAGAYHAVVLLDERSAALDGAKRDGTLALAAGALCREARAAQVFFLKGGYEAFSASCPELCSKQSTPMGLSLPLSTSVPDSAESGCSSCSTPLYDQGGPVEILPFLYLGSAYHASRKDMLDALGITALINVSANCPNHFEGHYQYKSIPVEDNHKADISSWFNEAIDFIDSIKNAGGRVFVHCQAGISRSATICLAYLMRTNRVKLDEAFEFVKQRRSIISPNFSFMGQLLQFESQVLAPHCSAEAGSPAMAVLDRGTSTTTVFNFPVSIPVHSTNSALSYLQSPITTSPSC
PLAP activator: PLAP enzyme activators, biochemical, luminescence, HTS; 1.2% of 96,000 active; AID 696, 2007; purified PLAP enzyme, luminescent substrate read-out; hits give high values; Alkaline phosphatase, placental type (Homo sapiens), P05187; activation fold at 20 µM; in the data active = activation fold above about 2
HePTP inhibitor: inhibitors of human HePTP phosphatase, primary screen, biochemical, absorbance, leukemia target; Tyrosine-protein phosphatase non-receptor type 7 (Homo sapiens), P35236; recombinant HePTP phosphatase activity, OD absorbance; inhibition, % at 20 µM; 0.64% of 110,000 active; AID 521, 2006; in the data active = inhibition above about 50%
Cdc25B inh: inhibitors of Cdc25B phosphatase catalytic domain, primary screen, biochemical, OMFP fluorescence. M-phase inducer phosphatase 2 (Homo sapiens), P30305. recombinant Cdc25B, OMFP fluorescence Ex485/Em525. inhibition, %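 (compounds tested at 10 µM final in the well)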. 0.1% of 65,000 active; in the data active = inhibition above about 50%
Hits are given with their value; - = inactive; . = no result shown; + = active, no number.

SMILES | BAP1 block | DUSP1 inh | PLAP activator | HePTP inhibitor | Cdc25B inh
COC(=O)c1ccc(-c2ccc(/C=C3\C(=O)NN(c4ccccc4)C3=O)o2)cc1 | . | . | . | - | .
NS(=O)(=O)c1ccc(NC(=O)c2ccccc2Cl)cc1 | . | . | - | . | .
C=Cc1c(C)c2cc3[nH]c(cc4nc(cc5nc(cc1[nH]2)C(C)=C5CCC(=O)O)C(CCC(=O)O)=C4C)c(C)c3C=C | + | . | . | . | .
O=C1NC(=S)N(c2ccc(Cl)cc2)C(=O)/C1=C\c1ccc(-c2cccc(C(=O)O)c2)o1 | . | . | . | 78 | .
Nc1ccc(S(=O)(=O)O)c2cccc(O)c12 | . | . | . | 103 | .
COC(=O)CSc1ncc(C#N)c(N)n1 | - | - | - | - | -
O=C(c1ccc(F)cc1)N1CCN(c2cccc(Cl)c2)CC1 | . | . | . | - | .
CC(C)N1CC(O)=C(c2nc3ccccc3[nH]2)C1=N | - | - | 2.5 | - | -
COc1ccc(C/C(O)=C(\C#N)c2nc3ccccc3[nH]2)cc1OC | - | - | 2.7 | - | -
Cc1ccc2c(C)nc(Nc3nc(CSc4nc5ccccc5[nH]4)cc(=O)[nH]3)nc2c1 | . | . | 2.2 | . | .
COC1=Cc2c(ccc3ccc(=O)oc23)OC1(C)C | . | - | - | - | -
c1ccc(-c2nnc3sc(-c4ccncc4)nn23)cc1 | - | - | - | - | -
Cc1cc(C)n2c(SC/C(O)=C(\C#N)c3nc4ccccc4[nH]3)nnc2n1 | . | - | 2 | - | -
CC1CCCN(C/C(O)=C(\C#N)c2nc3ccccc3[nH]2)C1 (stereo unspecified) | - | - | 2 | - | -
CCOC(=O)Cn1c(=O)oc2cc(S(=O)(=O)NCc3ccccn3)ccc21 | - | - | 2 | - | -
O=C1Nc2ccccc2/C1=N/N=C/c1cccc(Oc2ccccc2)c1 | . | . | . | - | .
Cc1ccccc1COc1ccc(/C(O)=C2/C(=O)C(=O)N(CCCn3ccnc3)C2c2ccco2)cc1 (stereo unspecified) | - | - | 2.6 | - | -
CCn1cc(/C=C2\C(=O)NC(=O)N(c3ccccc3)C2=O)c2ccccc21 | . | . | . | - | .
COc1ccc(C2C(C(=O)OCC(=O)Nc3ccc(C)cc3)CCC(=O)N2c2ccc(OC)cc2)cc1 (stereo unspecified) | . | . | 2.4 | . | .
O=C(Nc1ccccc1)c1ccc(NC2CCCCC2)c(S(=O)(=O)N2CCOCC2)c1 | . | . | 2.1 | . | .
COc1ccc(C(=O)Nc2nc3ccccc3[nH]2)cc1S(=O)(=O)N1CCCC1 | . | . | 2 | . | .
Cc1nn(-c2ccccc2)c(C)c1Sc1ccc(Cl)cc1 | . | . | . | 104 | .
O=[N+]([O-])c1ccccc1S(=O)(=O)N1CCC(Cc2ccccc2)CC1 | . | . | . | - | .
Cc1cc(Cl)ccc1N(CC(=O)N=Nc1c(O)[nH]c2ccccc12)S(C)(=O)=O | . | . | 2.1 | . | .
Cc1cc(Br)ccc1N1C(=O)/C(=C/C=C/c2ccccc2)C(=O)NC1=S | . | . | . | - | .
SMILES | BAP1 block | DUSP1 inh | PLAP activator | HePTP inhibitor | Cdc25B inh
COc1ccccc1/C=c1\sc2nc(-c3ccc(C)cc3)nn2c1=O | . | . | . | - | .
Cc1ccccc1CN(c1ccc(C(=O)Nc2cccnc2)cc1)S(C)(=O)=O | . | . | 2.2 | . | .
O=C1NC(=S)N(c2ccccc2)C(=O)/C1=C/c1ccc(-c2ccc(Cl)c(C(=O)O)c2)o1 | . | . | . | - | .
CCOCCCn1c(-c2ccc(Cl)cc2)n[nH]c1=S | . | . | 2.4 | . | .
O=C(Nc1ccc2c(c1)C(=O)c1ccccc1C2=O)c1cccnc1 | . | . | . | - | .
CC(=O)c1ccc(S(=O)(=O)N(Cc2cc3cc4c(cc3[nH]c2=O)OCCO4)CC2CCCO2)cc1 (stereo unspecified) | - | - | - | - | -
Cc1ccc(O)c(NC(=O)c2ccc(Cl)cc2)c1 | . | . | . | - | .
COc1ccc(C(=O)NNC(=O)CSc2nnc(COc3ccccc3)n2C)cc1 | . | . | 2 | . | .
COC(=O)C1=NN(C(=O)c2cccc([N+](=O)[O-])c2)C(O)(c2ccccc2)C1 (stereo unspecified) | . | . | . | 104 | .
Cc1cc(Cl)c2cc(C(=O)O)ccc2n1 | . | . | . | - | .
O=C(Nc1ccccc1)C(=Cc1ccccc1F)NC(=O)c1ccccc1 | . | . | . | - | .
N#CC1=C(S)N=C(N)C(c2nc(-c3ccccc3)cs2)C12CCCCC2 (stereo unspecified) | . | . | 2.2 | . | .
COc1cccc(-n2nnnc2SCC(=O)Nc2ccc3c(c2)OCCO3)c1 | . | . | - | . | .
O=C(O)c1ccc(CN2CCCCC2)o1 | - | - | - | - | -
CCOc1ccc(N2C(=O)NC(=O)/C(=C/c3ccc(-c4ccc(C(=O)O)c(Cl)c4)o3)C2=O)cc1 | . | . | . | 103 | .
COc1ccc(-n2c(SCCC(=O)O)nnc2-c2ccncc2)cc1 | - | - | - | - | -
CCOC(=O)c1ccc(-c2ccc(/C=C3\C(=O)NC(=O)C(C#N)=C3C)o2)cc1 | . | . | . | - | .
c1ccc2sc(SCCOCCSc3nc4ccccc4s3)nc2c1 | . | . | . | - | .
Cc1ccc(N2C(=O)/C(=C\c3ccc(-c4ccc(Cl)c(C(=O)O)c4)o3)C(=O)NC2=S)cc1 | . | . | . | 66 | .
CCC(C)C(NC(=O)c1ccccc1NC(=O)c1ccc(OC)cc1)C(=O)NCc1ccco1 (stereo unspecified) | - | - | 2.1 | - | -
Cc1ccccc1OCC(=O)Nc1ccc(N2CCN(S(C)(=O)=O)CC2)cc1 | - | - | - | - | -
O=C(O)CCCC(=O)OCc1ccco1 | . | . | . | 102 | .
Cc1ccc(NC(=O)C(=O)N/N=C/c2cccs2)cc1C | . | . | . | - | .
COc1ccc(C(=O)NC2CCSC2=O)cc1[N+](=O)[O-] (stereo unspecified) | . | . | . | - | .
O=C(N/N=C/C=C/c1ccccc1)c1n[nH]c2c1CCC2 | . | . | 2.4 | . | .
COc1cc2nc(NCC3CCCO3)n3nc(-c4cccnc4)nc3c2cc1OC (stereo unspecified) | - | - | 2 | - | -
COc1cc(CNc2ncn[nH]2)cc(Br)c1OC | - | - | 2.5 | - | -
